Test results taken from PubChem BioAssay AID623970 (The Scripps Research Institute Molecular Screening Center, 2012).
“And” between values parts separate entries of the source, which are not always exact repeats. Equal values may be shown once. Unmarked numbers belong to inactive results. The source made the active and inactive calls. No stated cut-off is given here; in the data, active means IC50 below about 90 µM; inactive means the rest.

Experiment: compound-DNA interaction, SYBR readout – biochemical, fluorescence, artefact control for HCV NS3 helicase inhibitor project, late-stage follow-up (AID 623970)
Conditions: DNA binding, SYBR dye displacement fluorescence

SMILES | IC50
Cc1ccc2nc(-c3ccc4nc(-c5ccc(NC(=O)c6cccc7ccccc67)cc5)sc4c3)sc2c1S(=O)(=O)O | 30 µM (active)
Cc1ccc2nc(-c3ccc4nc(-c5ccc(NC(=O)c6ccc7ccccc7c6)cc5)sc4c3)sc2c1S(=O)(=O)O | 36 µM (active) and 25 µM (active)
COc1ccc(S(=O)(=O)Nc2ccc(-c3nc4ccc(-c5nc6ccc(C)c(S(=O)(=O)O)c6s5)cc4s3)cc2)cc1 | 42 µM (active)
Cc1ccc2nc(-c3ccc(NC(=O)c4ccc(NC(=O)c5ccc(C(F)(F)F)cc5)cc4)cc3)sc2c1S(=O)(=O)O | > 100 µM
Cc1ccc2nc(-c3ccc4nc(-c5ccc(NC(=O)c6cccc(C(F)(F)F)c6F)cc5)sc4c3)sc2c1S(=O)(=O)O | > 100 µM
Cc1ccc2nc(-c3ccc4nc(-c5ccc(NC(=O)c6ccc(C(F)(F)F)cc6)cc5)sc4c3)sc2c1S(=O)(=O)O | 29 µM (active)
Cc1ccc2nc(-c3ccc4nc(-c5ccc(NC(=O)c6cc(F)ccc6C(F)(F)F)cc5)sc4c3)sc2c1S(=O)(=O)O | > 100 µM
COC(=O)c1ccc(C(=O)Nc2ccc(-c3nc4ccc(-c5nc6ccc(C)c(S(=O)(=O)O)c6s5)cc4s3)cc2)cc1 | > 100 µM
Cc1ccc2nc(-c3ccc4nc(-c5ccc(NC(=O)c6ccc(C(F)(F)F)c(F)c6)cc5)sc4c3)sc2c1S(=O)(=O)O | 28 µM (active)
Cc1ccc2nc(-c3ccc4nc(-c5ccc(NS(=O)(=O)c6ccc(C(F)(F)F)cc6)cc5)sc4c3)sc2c1S(=O)(=O)O | 82 µM (active)
CCOc1ccc2c(NNC(=O)c3cnccn3)c3c(nc2c1)CCCC3 | > 100 µM
Cc1ccc2nc(-c3ccc(NC(=O)c4ccc(NC(=O)OCC5c6ccccc6-c6ccccc65)cc4)cc3)sc2c1S(=O)(=O)O | > 100 µM
Cc1ccc2nc(-c3ccc4nc(-c5ccc6nc(-c7ccc(N)cc7)sc6c5)sc4c3)sc2c1S(=O)(=O)O (tested in a mixture with another compound) | 43 µM (active)
Cc1ccc2c(sc(-c3ccc4c(c3)sc(-c3ccc5c(c3)sc(-c3ccc(N(C)C)cc3)[n+]5C)[n+]4C)[n+]2C)c1S(=O)(=O)O (tested in a mixture with another compound) | 61 µM (active)
Cc1ccc2nc(-c3ccc4nc(-c5ccc(NC(=O)c6ccc(CNC(=O)OCC7c8ccccc8-c8ccccc87)cc6)cc5)sc4c3)sc2c1S(=O)(=O)O | 56 µM (active)
Cc1ccc2nc(-c3ccc4nc(-c5ccc(NC(=O)Nc6ccc(Cl)cc6)cc5)sc4c3)sc2c1S(=O)(=O)O | 8 µM (active)
Cc1ccc2nc(-c3ccc4nc(-c5ccc(NC(=O)c6cccnc6)cc5)sc4c3)sc2c1S(=O)(=O)O | > 100 µM
Cc1ccc2nc(-c3ccc(NC(=O)c4ccc(NC(=O)Nc5ccccc5)cc4)cc3)sc2c1S(=O)(=O)O | > 100 µM
Cc1ccc2nc(-c3ccc(NC(=O)c4ccc(N)cc4)cc3)sc2c1S(=O)(=O)O | > 100 µM
Cc1cc2sc(-c3ccc(N)cc3)nc2cc1S(=O)(=O)O | > 100 µM
Cc1ccc2nc(-c3ccc(NC(=O)c4ccc(NC(=S)Nc5ccccc5)cc4)cc3)sc2c1S(=O)(=O)O | > 100 µM
Cc1ccc2nc(-c3ccc4nc(-c5ccc(NC(=O)c6ccccc6C(F)(F)F)cc5)sc4c3)sc2c1S(=O)(=O)O | > 100 µM
Cc1ccc2nc(-c3ccc4nc(-c5ccc(NC(=S)Nc6ccccc6)cc5)sc4c3)sc2c1S(=O)(=O)O | 30 µM (active)
